This note sets out measurements from PubChem BioAssay AID504848 (National Center for Advancing Translational Sciences (NCATS), 2011).

The campaign covered roughly 2,300 compounds. About 1,400 (61%) were called active. Inconclusive results (about 29%) are left out. Calls come from the whole dose curve; as a rule, active = well fitted inhibition curve with a large enough effect; inconclusive = small, poorly fitted or top-dose-only effect, or effect the other way; inactive = no such curve, though single readings can be large or run the other way. The set was probably picked from earlier hits. This is one part of the list.
Potency is the fitted concentration of half-maximal effect.

A short description of this assay: Confirmation screen for delayed death inhibitors of the malarial parasite plastid, 96 hour incubation. Note: nearly all actives have a fitted effect of over 60% in size. Particulars: P. falciparum luciferase growth in erythrocytes; series mostly up to 28.7 µM. The procedure, abridged:
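Two-generation (96 h, 37 C) exposure of P. falciparum carrying an integrated firefly luciferase reporter in erythrocytes, 0.1% parasitemia and 2% hematocrit final, Albumax-supplemented RPMI. Luminescence decrease measures growth inhibition.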
In the case of `Brc1ccc(/C=N/Nc2ncnc3c2cnn3Cc2ccccc2)cc1`, the Potency is 3.55 µM (active).
Turning to `O=C(NC(=C(Cl)Cl)S(=O)(=O)c1ccc(Cl)cc1)c1ccccc1`, the Potency entry is “inactive”.
Consider `CC(=O)/C(C#N)=C1\NC(=O)C(Cc2ccc(C)c(C)c2)S1` (stereo not given), for which the Potency was 11.2 µM (active).
In the case of `CN(CCC#N)C(=O)COC(=O)c1ccc2[nH]c3c(c2c1)CCCC3`, the Potency entry is “inactive”.
Then `O=C(CN1C(=O)/C(=C/c2ccc(F)cc2)SC1=S)N1CCN(CCc2ccccn2)CC1`, with 15.8 µM (active); and `CCn1c2ccccc2c2c3ncc4cccn4c3ccc21`, with 14.1 µM (active).
The same measure for `COc1ccccc1CCC(=O)N1CCN(S(=O)(=O)c2cc(C(F)(F)F)ccc2Cl)CC1`: 11.2 µM (active); for `COC(=O)[C@@H]1C[C@]2(OC(=O)c3ccccc3)C=CC(=O)C[C@@H]2N1C(=O)OCc1ccccc1`: 12.6 µM (active).
Then `COC(=O)Nc1ccc2c(c1)N(C(=O)CCCl)c1ccccc1S2`, with 12.6 µM (active); and `CC(C)(C)OC(=O)CNC(=O)c1[nH]cnc1C(=O)NC1CCN(C(=O)OC(C)(C)C)CC1`, with 12.6 µM (active).
`COc1ccc(/C=C2\CCC/C(=C\C=N\N(C)C)C2=O)cc1`: the Potency was 12.6 µM (active).
Turning to `CCOC(=O)C1(CCc2ccccc2)CCN(Cc2ccccn2)CC1`, the Potency is 2.51 µM (active).
Consider `Cc1cccc(N/N=C(\C(N)=O)C2=NC(C)(C)Cc3ccccc32)c1`, for which the Potency is 3.98 µM (active).
For `O=C(C[C@H]1C(=O)N(Cc2ccccc2)C[C@@H]1Cc1ccccc1)Nc1ccccc1`, the Potency was 11.2 µM (active).
For the compound `Cc1ccc(C(=O)NNc2c3ccccc3nc3ccccc23)cc1`, the Potency is 10 µM (active).
`COc1ccc(C(=O)Nc2nnc(S(=O)(=O)N3CCOCC3)s2)cc1`: the Potency was 15.8 µM (active).
The same measure for `O=C(C[C@@H]1C/C=C\CC[C@@H](Cc2ccc(F)cc2)C(=O)OC[C@@H]2CCCN2C1=O)NCCO`: 10 µM (active).
Then `Cc1ccc(C)c(-c2cc(C(=O)Nc3nccs3)c3ccccc3n2)c1`, with 1.12 µM (active).
In the case of `CC(C)C[C@H](NC(=O)c1nc[nH]c1C(=O)N(C)Cc1ccccc1)C(=O)OC(C)(C)C`, the Potency was 10 µM (active).
Then `COC(=O)c1ccc(NC(=O)c2cccc(NC(=O)c3ccccc3)c2)cc1`, with 7.94 µM (active); and `CCS(=O)(=O)N1Cc2ccccc2CC1C(=O)Nc1cccc(OC)c1` (stereo not given), with “inactive”.
Take `Cc1ccc(S(=O)(=O)Nc2ccc(C(=O)Nc3ccncc3)cc2)cc1`: the Potency is 12.6 µM (active).
Then `C/C=C(\C)C(=O)NCCN1C2=NC[C@H](C(C)C)N2C[C@H]1Cc1ccc(O)cc1`, with 5.62 µM (active); and `COC(=O)C1=C(C)N(CC2CC2)C(=NCc2cc(OC)c(OC)c(OC)c2)N[C@H]1c1ccccc1`, with 11.2 µM (active).
Then `CC(=O)NCCC(=O)Nc1cc(S(=O)(=O)N2CCOCC2)ccc1Oc1ccccc1`, with 10 µM (active); and `Cc1cccc(C2Nc3ccccc3C(=O)N2c2ccccc2)n1` (stereo not given), with “inactive”; and `Fc1ccc(Nc2nc(N3CCOCC3)nc(N3CCOCC3)n2)cc1`, with 12.6 µM (active).
For the compound `CC/C(=N\OC(=O)c1ccc(OC(C)C)cc1)c1ccc(C)cc1`, the Potency is 11.2 µM (active).
The same measure for `Cc1n[nH]c(=S)n(/N=C/c2ccccn2)c1=O`: “inactive”; for `Cc1cc2nc3c(=O)[nH]c(=S)[nH]c3nc2cc1NC(=O)C(F)(F)F`: 14.1 µM (active).
Then `Cc1ccc(C)c(N(CC(=O)Nc2cc(Cl)ccc2Oc2ccccc2)S(C)(=O)=O)c1`, with 8.91 µM (active); and `COc1cc2c(cc1OC)-c1cc(N3CCc4ccccc43)nc(=O)n1CC2`, with 5.01 µM (active); and `C#CCOCCOCCOCCNc1nc(N2CCN(C(=O)Cn3cc(CC(C)O)nn3)CC2)nc(N2CCN(C(=O)[C@H]([C@@H](C)CC)n3cc(CCCN=C(N)N)nn3)CC2)n1` (stereo not given in full), with 1 µM (active).
The same measure for `O=C(CCCN1C(=O)/C(=C\c2cccs2)SC1=S)Nc1ccc(O)cc1`: 3.98 µM (active).
Regarding `O=Nc1c(-c2c(O)[nH]c3cc(Br)ccc23)[nH]c2ccccc12`, the Potency is 3.16 µM (active).
With `CCOC(=O)NC(=O)COC(=O)c1ccc(O)cc1`, the Potency result was “inactive”.
The same measure for `CCC(C)[C@H](NC(=O)NCCCOC(C)C)C(=O)OC` (stereo not given in full): “inactive”.
Then `CCC(=O)N1CCN(c2ccc(NC(=O)c3ccc([N+](=O)[O-])o3)cc2Cl)CC1`, with 7.94 µM (active).
The same measure for `COc1ccc(C)cc1-n1c(SCC(=O)Nc2cc(C)on2)nc2sc(C)c(C)c2c1=O`: 2 µM (active); for `CN1CCN(c2ncnc3c2c(-c2ccccc2)cn3-c2ccc(F)cc2)CC1`: 11.2 µM (active).
On to `Cc1cc(C)n(-c2ccc(C(=O)Nc3ccc(S(=O)(=O)NCc4ccco4)cc3)cc2)n1`, for which the Potency is 8.91 µM (active).
In the case of `Cc1onc(NC(=O)c2ccc([N+](=O)[O-])o2)c1Br`, the Potency was 11.2 µM (active).
Consider `CCc1nn2c(=O)cc(COc3cccc(NC(=O)c4ccco4)c3)nc2s1`, for which the Potency was 10 µM (active).
In the case of `CN1C[C@@H]2C[C@H]1CN2c1cc2c(cc1F)c(=O)c(C(=O)O)cn2C1CC1`, the Potency was 2 µM (active).
Then `Cc1cc(C)nc(SCC(=O)c2ccc(C)c(C)c2)n1`, with 12.6 µM (active).
Then `O=C(c1ccco1)N1CCN(C(=O)C2CCCc3c2[nH]c2ccc(Cl)cc32)CC1` (stereo not given), with 12.6 µM (active); and `COc1cc(/C=C/C(=O)c2ccc(C)cc2)ccc1OCC#N`, with 12.6 µM (active).
Then `C[C@@H](CN1C2=NC[C@H](Cc3ccc(O)cc3)N2C[C@H]1Cc1ccc(O)cc1)NC(=O)CCC1CCCCC1`, with 5.62 µM (active).
Consider `Cc1ccc(C(=O)NC2CCCC2)cc1S(=O)(=O)N1CCCCC1`, for which the Potency was 8.91 µM (active).
In the case of `COc1ccc(NC(=O)c2ccc(CN3CCN(c4ccccc4)CC3)cc2)cc1OC`, the Potency is 12.6 µM (active).
Turning to `O=c1c(Cl)cc(Cl)nn1-c1ccccc1`, the Potency is 12.6 µM (active).
Then `CCCCN(CCCC)CC(O)c1cc(Cl)cc2c1-c1ccc(Cl)cc1/C2=C/c1ccc(Cl)cc1` (stereo not given), with 0.0562 µM (active); and `CN(C)c1ccc(CNc2ncnc3sccc23)cc1`, with “inactive”; and `Cc1ccc(CNS(=O)(=O)c2ccc(C)s2)cc1`, with “inactive”.
On to `COc1cccc2sc(Nc3nnc(-c4ccc(F)cc4)o3)nc12`, for which the Potency is 7.08 µM (active).
For `Cn1c(CCN2CCCC2)nc2cc(NS(=O)(=O)c3ccccc3)ccc21`, the Potency is 3.55 µM (active).
The same measure for `O=C(Cn1c(=O)sc2ccccc21)Nc1nc2c(s1)CCCC2`: “inactive”.
The same measure for `COc1ccc(C2(CCN)CC(C)N(C)CC2C)cc1` (stereo not given): 15.8 µM (active).
The same measure for `CC[C@@H](C)C(NC(=O)OC(C)(C)C)c1cn([C@@H](CCCCNC(=O)OC(C)(C)C)C(=O)N2CCN(C(=O)OC(C)(C)C)CC2)nn1` (stereo not given in full): 1.26 µM (active); for `CC(=O)Nc1ccc(OCc2cccc3ccccc23)cc1`: 7.94 µM (active).
On to `Cc1ccc(NC(=O)c2cc(S(=O)(=O)N3CCc4ccccc43)cn2C)cc1`, for which the Potency is 11.2 µM (active).
`CCOC(=O)C1(Cc2cccc(Cl)c2)CCCN(C(=O)C(C)(C)C)C1` (stereo not given): the Potency is 15.8 µM (active).
For the compound `CC1=NNC(=O)/C1=C\c1cn(-c2ccccc2)nc1-c1cccs1`, the Potency was 5.62 µM (active).
In the case of `Cc1cccc(NC(=O)[C@H](Cc2c[nH]c3ccccc23)NC(=O)[C@@H]2Cc3ccccc3CN2)c1`, the Potency is 10 µM (active).
Consider `CCOC(=O)c1ccc2c(c1)n(CC)c(/C=C/N(C)c1ccccc1)[n+]2CC`, for which the Potency was 0.0891 µM (active).
Take `CC(C)C(=O)NC(=S)Nc1ccc(S(=O)(=O)NC2CCCCC2)cc1`: the Potency entry is “inactive”.
The same measure for `CCCSc1nc2c(cnn2-c2ccccc2)c(=O)[nH]1`: “inactive”; for `O=C(NCc1ccc2[nH]c3c(c2c1)CCCC3)c1ccc(S(=O)(=O)N2CCCC2)cc1`: 12.6 µM (active).
Take `Cc1[nH]c2ccccc2c1/C=N/NC(=O)CNC(=O)Cc1ccccc1`: the Potency entry is “inactive”.
With `Cc1cc(C)cc(-n2c(N)c(C(=O)Nc3c(C)n(C)n(-c4ccccc4)c3=O)c3nc4ccccc4nc32)c1`, the Potency is 3.16 µM (active).
Then `CCCCNC(=O)c1onc(CSc2ccc(Cl)cc2)c1C(=O)O`, with “inactive”; and `COc1ccc2cc(C(=O)/C=C/c3cc(OC)c(O)c(OC)c3)ccc2c1`, with 15.8 µM (active); and `O=C(c1ccco1)N1CCN(C2c3ccccc3-c3ccccc32)CC1`, with 12.6 µM (active).
Regarding `COCCNCC(=O)NC12CC3CC(CC(C3)C1)C2`, the Potency entry was “inactive”.
In the case of `COCCCNC(=O)c1cc2cc3cc(OC)ccc3nc2o1`, the Potency is 2.24 µM (active).
Take `OC(c1cc(-c2ccc(Cl)cc2)nc2ccccc12)C1CCCCN1` (stereo not given): the Potency was 0.251 µM (active).
Take `CCC(C)[C@H](NC(=O)[C@H](Cc1ccccc1)n1c(=O)[nH]c2ccccc2c1=O)C(=O)NCC1CCC(C(=O)O)CC1` (stereo not given in full): the Potency is 11.2 µM (active).
The same measure for `Cn1nc(CC(=O)Nc2ncc(Br)s2)c2ccccc2c1=O`: 7.94 µM (active); for `CCc1ccc(N/C(SCc2cccc(F)c2)=C(/C#N)C(=O)NCc2ccco2)cc1`: 7.94 µM (active).
Then `O=C(NCc1ccccc1)C(c1cccnc1)N(C(=O)c1ccccn1)c1ccccc1F` (stereo not given), with “inactive”.
The same measure for `COc1ccc(C(=O)/C(=C\c2ccco2)N2C=CC=CC2=C(C#N)C#N)cc1`: 15.8 µM (active); for `Cc1cc(=O)oc2c3c(cc(OCC(=O)Nc4cccnc4)c12)OC(C)(C)CC3`: 1.26 µM (active); for `Cc1cc(C)cc(NC(=O)c2cc(S(=O)(=O)NCc3ccco3)ccc2F)c1`: “inactive”.
With `O=[N+]([O-])c1cccc(-c2c[n+]3c(n2-c2ccccc2)SCC3)c1`, the Potency was 1.78 µM (active).
The same measure for `CCC(C(=O)NCCc1ccccc1OC)n1nc(C)c2c(C)n(-c3ccccc3)nc2c1=O` (stereo not given): 10 µM (active).
For `Cc1c(C)n2c(SCC(=O)Nc3ccc4c(c3)OCCO4)nnc2[nH]c1=O`, the Potency is 1.58 µM (active).
Then `COc1cc(CN2CCN(Cc3c[nH]c4ccccc34)CC2CCO)cc(OC)c1` (stereo not given), with 12.6 µM (active).
With `Cc1ccc(S(=O)(=O)N2CCN(c3ccc(C(=O)N4CCOCC4)cc3[N+](=O)[O-])CC2)cc1`, the Potency is 4.47 µM (active).
In the case of `CCOC(=O)C(C(=O)OCC)C(Nc1cccc(Br)c1)c1ccccc1` (stereo not given), the Potency was 10 µM (active).
Regarding `Cc1ccc(C(=O)C(C(=O)/C=C/c2ccccc2)=C2SCCCS2)cc1`, the Potency is 7.94 µM (active).
Take `CN(C)CCn1c(=O)n(Cc2ccco2)c(=O)c2c3c(sc21)CCCCC3`: the Potency is 10 µM (active).
As for `OC(c1ccccc1)(c1ccccc1)C1CCN(C(=S)NCCc2ccccc2)CC1`, the Potency was 5.01 µM (active).
The same measure for `CC(Oc1ccc(F)cc1)C(=O)Nc1ccc2ccccc2c1` (stereo not given): “inactive”; for `CCCCN(C)CCNC(=O)c1cc2c(=O)[nH]c3ccccc3c2n1C`: 12.6 µM (active); for `C=CCNC(=O)c1onc(CSc2ccc(F)c(F)c2)c1C(=O)O`: “inactive”.
